This is an account of results in ChEMBL document CHEMBL3988442, “University of Dundee, Small-Polar-MMV Screening Library” (2021).

Set-up in all cases: scale not given: direction of the effect not stated beside the values
For test [1], the target named is Protein translocase subunit SecA (Escherichia coli (strain K12)) (UniProt P10408). In words: Assay to Identify E. coli SecA ATPase Inhibitors. The class given is functional. As to conditions: 30 µM.
Test [2] has as its target T1, Ubiquitin-activating enzyme e1, putative (Leishmania donovani (strain BPK282A1)) (UniProt E9BSI1).
T1 sequence (whole entry): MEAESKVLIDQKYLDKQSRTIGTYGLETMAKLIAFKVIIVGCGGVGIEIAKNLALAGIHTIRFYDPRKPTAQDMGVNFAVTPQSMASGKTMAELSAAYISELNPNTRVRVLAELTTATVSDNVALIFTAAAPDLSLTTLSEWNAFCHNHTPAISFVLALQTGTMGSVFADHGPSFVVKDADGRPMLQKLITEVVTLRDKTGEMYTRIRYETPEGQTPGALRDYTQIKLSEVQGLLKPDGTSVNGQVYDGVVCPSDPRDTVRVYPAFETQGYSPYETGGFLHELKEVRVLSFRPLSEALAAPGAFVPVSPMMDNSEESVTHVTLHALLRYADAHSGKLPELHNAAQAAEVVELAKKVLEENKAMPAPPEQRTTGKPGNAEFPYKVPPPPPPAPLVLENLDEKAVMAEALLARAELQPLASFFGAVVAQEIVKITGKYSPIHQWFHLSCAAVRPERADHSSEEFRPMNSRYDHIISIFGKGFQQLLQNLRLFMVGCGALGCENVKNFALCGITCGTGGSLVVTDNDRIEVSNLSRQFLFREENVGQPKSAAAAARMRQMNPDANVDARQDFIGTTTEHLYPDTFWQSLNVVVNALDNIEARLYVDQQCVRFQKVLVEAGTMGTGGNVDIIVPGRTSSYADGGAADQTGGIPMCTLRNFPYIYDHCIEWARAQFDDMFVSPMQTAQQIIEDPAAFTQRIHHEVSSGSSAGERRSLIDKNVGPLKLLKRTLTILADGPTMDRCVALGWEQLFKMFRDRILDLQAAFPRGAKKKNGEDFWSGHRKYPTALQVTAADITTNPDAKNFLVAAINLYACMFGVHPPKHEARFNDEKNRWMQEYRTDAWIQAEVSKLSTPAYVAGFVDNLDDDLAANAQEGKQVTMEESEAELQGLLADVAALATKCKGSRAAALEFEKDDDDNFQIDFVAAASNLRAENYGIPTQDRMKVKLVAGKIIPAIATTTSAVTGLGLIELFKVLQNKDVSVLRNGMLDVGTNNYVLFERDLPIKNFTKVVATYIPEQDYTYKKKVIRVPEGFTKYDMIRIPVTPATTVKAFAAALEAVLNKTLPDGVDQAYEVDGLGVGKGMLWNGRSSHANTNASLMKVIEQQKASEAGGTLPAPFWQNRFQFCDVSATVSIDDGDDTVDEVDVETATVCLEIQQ
The test is described as follows: Leishmania donovani Ubiquitin Activating Enzyme (LdE1). Type of test: functional. As to conditions: 30 µM.

Test [3] has as its target AMP-activated protein kinase, AMPK (Homo sapiens) (UniProt P54646+O43741+P54619+Q9UGJ0+Q9Y478+Q13131+Q9UGI9). In words: AMP-dependent Kinase enzyme assay. An in vitro enzyme assay that detects ADP turnover that is directly proportional to AMPK activity. This uses naive AMPK that is activated during the assay with MK-8722. The class given is functional. As to conditions: 30 µM.

The target in test [4] is Sialic acid-binding Ig-like lectin 9 (Homo sapiens) (UniProt Q9Y336). In words: Hs-Siglec9 ALPHAscreen SOP 20170721. As to conditions: 10 µM.
Chain of Sialic acid-binding Ig-like lectin 9 (Homo sapiens) (Q9Y336 whole entry): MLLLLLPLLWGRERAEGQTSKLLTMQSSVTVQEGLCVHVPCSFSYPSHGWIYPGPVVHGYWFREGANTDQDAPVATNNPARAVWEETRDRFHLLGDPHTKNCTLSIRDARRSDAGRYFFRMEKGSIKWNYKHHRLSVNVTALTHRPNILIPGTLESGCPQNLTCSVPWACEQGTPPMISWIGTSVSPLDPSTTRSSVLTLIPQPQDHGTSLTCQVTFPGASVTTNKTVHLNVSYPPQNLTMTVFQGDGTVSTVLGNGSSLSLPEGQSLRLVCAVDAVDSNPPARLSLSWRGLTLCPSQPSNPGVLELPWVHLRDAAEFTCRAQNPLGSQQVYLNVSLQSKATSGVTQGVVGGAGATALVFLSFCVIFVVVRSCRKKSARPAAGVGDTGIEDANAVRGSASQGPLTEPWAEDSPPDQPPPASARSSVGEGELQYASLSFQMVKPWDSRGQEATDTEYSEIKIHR
The subject of another test is Trypanosoma cruzi. The test is described as follows: Trypanosoma cruzi phosphomannomutase and mannose-1-phosphate guanylyltransferase assay. The class given is functional. As to conditions: 10 µM.
Test [5] has as its target T2, Arginase-2, mitochondrial (Homo sapiens) (UniProt P78540).
T2 sequence (whole entry): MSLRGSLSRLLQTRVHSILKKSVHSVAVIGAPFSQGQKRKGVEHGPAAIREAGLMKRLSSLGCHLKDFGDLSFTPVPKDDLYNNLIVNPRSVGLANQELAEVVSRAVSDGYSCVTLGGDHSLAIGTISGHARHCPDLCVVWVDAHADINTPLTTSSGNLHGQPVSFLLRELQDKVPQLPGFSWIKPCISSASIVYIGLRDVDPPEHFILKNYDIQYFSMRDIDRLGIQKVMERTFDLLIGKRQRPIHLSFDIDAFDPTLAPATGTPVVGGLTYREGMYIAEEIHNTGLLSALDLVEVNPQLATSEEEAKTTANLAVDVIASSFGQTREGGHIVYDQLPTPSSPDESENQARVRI
The test is described as follows: in vitro enzyme assay to detect the production of urea directly proportional to the activity of Arginase II. Note: in the data most compounds retested in dose-response had high values. The class given is functional. As to conditions: 33.3 µM.

Test [6] addresses T3, Proteasome subunit beta (Trypanosoma cruzi) (UniProt O96673).
T3 sequence (whole entry): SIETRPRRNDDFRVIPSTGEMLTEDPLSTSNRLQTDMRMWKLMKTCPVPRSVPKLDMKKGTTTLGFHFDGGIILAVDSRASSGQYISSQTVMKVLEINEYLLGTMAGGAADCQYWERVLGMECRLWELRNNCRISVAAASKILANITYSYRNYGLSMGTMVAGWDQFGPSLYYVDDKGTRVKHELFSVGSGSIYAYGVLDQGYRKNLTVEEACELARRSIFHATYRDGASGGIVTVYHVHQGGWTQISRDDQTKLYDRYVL
In words: Trypanosoma cruzi proteasome chymotrypsin-like activity (TcProtChymo) assay. Note: in the data most compounds retested in dose-response had high values. As to conditions: 9.37 µM. Type of test: functional.

The species entered for another test is Homo sapiens. The test is described as follows: To identify inhibition of the IFN signalling (Jak-Stat) pathway via expression of an eGFP reporter gene under the control of an IFN-stimulated response element (ISRE) containing MxA promoter. As to conditions: 30 µM. The class given is functional.
In test [7] the target is T4, Tyrosyl-tRNA synthetase, putative (Trypanosoma cruzi (strain CL Brener)) (UniProt Q4DSP6).
T4 sequence (whole entry): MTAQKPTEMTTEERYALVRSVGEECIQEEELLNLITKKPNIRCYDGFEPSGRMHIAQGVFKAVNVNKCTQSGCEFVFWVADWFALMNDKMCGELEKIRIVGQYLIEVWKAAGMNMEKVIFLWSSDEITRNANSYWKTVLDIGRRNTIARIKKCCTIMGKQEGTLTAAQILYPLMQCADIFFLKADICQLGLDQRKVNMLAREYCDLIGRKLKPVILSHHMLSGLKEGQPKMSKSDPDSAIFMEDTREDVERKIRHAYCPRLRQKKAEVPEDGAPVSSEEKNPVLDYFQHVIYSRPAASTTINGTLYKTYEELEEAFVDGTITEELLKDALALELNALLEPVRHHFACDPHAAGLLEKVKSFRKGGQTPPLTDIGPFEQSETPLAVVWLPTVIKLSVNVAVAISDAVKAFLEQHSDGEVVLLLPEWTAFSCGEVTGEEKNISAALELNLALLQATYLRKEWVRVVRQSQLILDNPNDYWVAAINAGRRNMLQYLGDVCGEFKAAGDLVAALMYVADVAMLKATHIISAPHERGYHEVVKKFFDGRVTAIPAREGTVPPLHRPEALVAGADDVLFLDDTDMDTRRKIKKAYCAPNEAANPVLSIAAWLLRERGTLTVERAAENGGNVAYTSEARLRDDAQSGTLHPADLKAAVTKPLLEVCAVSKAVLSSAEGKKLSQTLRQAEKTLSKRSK
In words: Trypanosoma cruzi tyrosyl tRNA synthetase (TcYRS) _High Tyrosine SOP. Note: in the data most compounds retested in dose-response had high values. The class given is functional. As to conditions: 30 µM.

The target in test [8] is T4, Tyrosyl-tRNA synthetase, putative (Trypanosoma cruzi (strain CL Brener)). The test is described as follows: Trypanosoma cruzi tyrosyl tRNA synthetase (TcYRS) SOP. The class given is functional. As to conditions: 30 µM.
For test [9], the target named is Chromo domain-containing protein 1 (Saccharomyces cerevisiae (strain ATCC 204508 / S288c) (Baker's yeast)) (UniProt P32657). In words: ScCHD-1 Enzyme Inhibition Assay. Note: in the data most compounds retested in dose-response had high values. Type of test: functional. As to conditions: 30 µM.
Chain of Chromo domain-containing protein 1 (Saccharomyces cerevisiae (strain ATCC 204508 / S288c) (Baker's yeast)) (P32657 whole entry, the tested form may be a part): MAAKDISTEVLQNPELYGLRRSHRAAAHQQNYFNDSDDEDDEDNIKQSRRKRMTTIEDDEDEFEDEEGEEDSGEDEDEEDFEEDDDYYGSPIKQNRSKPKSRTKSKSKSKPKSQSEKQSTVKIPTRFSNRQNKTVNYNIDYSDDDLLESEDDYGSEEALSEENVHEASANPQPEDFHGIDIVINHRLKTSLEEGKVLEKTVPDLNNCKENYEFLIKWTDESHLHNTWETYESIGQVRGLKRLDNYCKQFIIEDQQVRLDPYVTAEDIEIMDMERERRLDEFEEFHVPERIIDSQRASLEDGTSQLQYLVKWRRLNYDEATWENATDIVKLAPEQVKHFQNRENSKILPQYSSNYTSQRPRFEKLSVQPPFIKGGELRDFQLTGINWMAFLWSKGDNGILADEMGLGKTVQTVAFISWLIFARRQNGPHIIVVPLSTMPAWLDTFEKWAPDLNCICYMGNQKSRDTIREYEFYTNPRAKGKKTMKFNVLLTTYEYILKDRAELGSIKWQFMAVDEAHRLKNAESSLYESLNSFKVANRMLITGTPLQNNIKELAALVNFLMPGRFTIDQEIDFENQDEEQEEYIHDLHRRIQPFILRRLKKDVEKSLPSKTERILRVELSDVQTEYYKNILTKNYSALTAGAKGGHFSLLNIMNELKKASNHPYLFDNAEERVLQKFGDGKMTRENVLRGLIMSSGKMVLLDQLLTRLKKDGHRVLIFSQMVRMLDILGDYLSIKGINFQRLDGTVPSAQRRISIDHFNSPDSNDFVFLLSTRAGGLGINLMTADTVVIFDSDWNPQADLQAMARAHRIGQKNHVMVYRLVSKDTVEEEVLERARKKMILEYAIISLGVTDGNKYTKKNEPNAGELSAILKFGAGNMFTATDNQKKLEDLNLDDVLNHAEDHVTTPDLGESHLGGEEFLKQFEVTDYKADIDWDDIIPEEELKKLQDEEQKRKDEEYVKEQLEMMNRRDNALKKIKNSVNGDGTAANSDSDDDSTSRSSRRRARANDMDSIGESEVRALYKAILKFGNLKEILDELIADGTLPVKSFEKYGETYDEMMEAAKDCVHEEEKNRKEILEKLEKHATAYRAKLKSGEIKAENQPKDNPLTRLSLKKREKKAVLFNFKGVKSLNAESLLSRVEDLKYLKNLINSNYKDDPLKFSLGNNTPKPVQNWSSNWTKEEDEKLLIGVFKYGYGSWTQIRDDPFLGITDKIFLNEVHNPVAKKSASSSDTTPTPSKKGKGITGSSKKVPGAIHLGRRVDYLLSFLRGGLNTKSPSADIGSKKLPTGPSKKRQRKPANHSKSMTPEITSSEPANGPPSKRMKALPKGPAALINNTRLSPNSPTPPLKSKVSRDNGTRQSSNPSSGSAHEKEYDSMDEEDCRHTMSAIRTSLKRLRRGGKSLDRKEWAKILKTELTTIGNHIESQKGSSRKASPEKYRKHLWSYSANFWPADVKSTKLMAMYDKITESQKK

Molecules are shown by their SMILES. For some of these results: Measured potencies and affinities stand elsewhere.

Chain of Protein translocase subunit SecA (Escherichia coli (strain K12)) (P10408 whole entry): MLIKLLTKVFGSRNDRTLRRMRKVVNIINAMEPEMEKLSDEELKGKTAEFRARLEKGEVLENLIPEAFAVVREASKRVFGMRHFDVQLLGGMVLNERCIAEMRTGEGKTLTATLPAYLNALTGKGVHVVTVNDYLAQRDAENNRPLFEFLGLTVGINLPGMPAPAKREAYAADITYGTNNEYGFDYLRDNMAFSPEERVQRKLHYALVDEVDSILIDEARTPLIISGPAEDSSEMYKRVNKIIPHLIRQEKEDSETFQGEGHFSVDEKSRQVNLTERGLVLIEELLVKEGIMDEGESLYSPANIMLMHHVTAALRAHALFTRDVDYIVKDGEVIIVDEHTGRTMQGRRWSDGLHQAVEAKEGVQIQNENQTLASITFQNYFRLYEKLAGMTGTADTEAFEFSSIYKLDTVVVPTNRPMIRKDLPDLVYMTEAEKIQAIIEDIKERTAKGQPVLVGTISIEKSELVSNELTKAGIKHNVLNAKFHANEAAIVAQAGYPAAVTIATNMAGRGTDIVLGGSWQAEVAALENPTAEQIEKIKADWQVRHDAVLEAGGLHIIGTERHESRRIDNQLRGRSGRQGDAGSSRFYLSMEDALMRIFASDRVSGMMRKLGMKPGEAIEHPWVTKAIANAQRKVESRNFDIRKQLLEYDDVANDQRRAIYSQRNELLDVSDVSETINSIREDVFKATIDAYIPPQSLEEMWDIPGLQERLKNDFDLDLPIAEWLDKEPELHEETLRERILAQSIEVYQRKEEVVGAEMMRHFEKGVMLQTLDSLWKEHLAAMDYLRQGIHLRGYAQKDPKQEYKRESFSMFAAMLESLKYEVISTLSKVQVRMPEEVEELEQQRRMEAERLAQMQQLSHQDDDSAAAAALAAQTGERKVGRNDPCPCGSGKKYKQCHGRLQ

With `COCCn1nc(C(=O)N2CCCC2c2cccc(F)c2)ccc1=O` (stereo unspecified), the Percent Effect was -0.858% in [1]; 5.41% in test [2]; -0.552% in test [3]; 11.3% in test [4]; 2.9% in the test on Trypanosoma cruzi; 10% in test [5]. In addition, the Percent Effect in test [6] is 8.1%; in the test listed under Homo sapiens, -4.91%; in test [7], -0.529%; in [8] it was -2.44%; in test [9], -0.976%.
As for `COCCN1CCC(Cc2cncc(-c3ccc(C(=O)O)cc3)n2)C1` (stereo unspecified), the Percent Effect is -5.18% in test [1]; 1.35% in [2]; 42.5% in test [3]; -3.43% in test [4]; -3.75% in the test on Trypanosoma cruzi; -2.55% in test [5]. The Percent Effect is 3.43% in [6]; 12.6% in the test filed under Homo sapiens; 1.07% in [7]; 1.3% in test [8]; -3.54% in test [9].
Turning to `CCOc1cccc(NS(=O)(=O)c2cc(C)c(C(=O)O)s2)c1`, the Percent Effect is -6.74% in [1]; 8.11% in test [2]; -13.3% in [3]; 45.6% in test [4]; 7.72% in the test on Trypanosoma cruzi; 19.1% in test [5]. In addition, the Percent Effect in [6] was 6.27%; in the test filed under Homo sapiens it was -0.127%; in test [7] it was -10.8%; in [8], -3.7%; in test [9] it was -13.9%.
`O=C(O)C(c1ccc2c(c1)OCCO2)N1CCCCCC1` (stereo unspecified): the Percent Effect in test [1] was -4.06%; in [2], 5.33%; in test [3], 0.637%; in test [4] it was 5.42%; in the test with Trypanosoma cruzi, -0.682%; in test [5], 4.69%. Besides, the Percent Effect is 17.1% in test [6]; -7.93% in the test listed under Homo sapiens; 9.29% in [7]; 13.6% in test [8]; -1.28% in [9].
For `Cc1ccc(CN2CCC[C@]3(C(=O)O)CN(c4ncccn4)C[C@@H]3C2)o1`, the Percent Effect in [1] was -3.35%; in test [2], 5.33%; in test [3], -3.88%; in test [4] it was 3.31%; in the test on Trypanosoma cruzi it was 0.579%; in test [5] it was -39.6%. In addition, the Percent Effect in test [6] was 3.59%; in the test filed under Homo sapiens, -0.723%; in test [7], 5.21%; in test [8], -15%; in test [9], -7.67%.
On to `Cc1cc(CN(C)C(=O)c2cccc(N3CCCC3=O)c2)no1`, for which the Percent Effect in [1] was -1.16%; in [2], 20.2%; in [3], -7.29%; in test [4], -9%; in the test with Trypanosoma cruzi it was -4.25%; in test [5] it was -0.76%. For the same molecule, the Percent Effect was 12.2% in test [6]; 13.3% in the test filed under Homo sapiens; 3.45% in test [7]; 16.5% in test [8]; -4.16% in test [9].
As for `COc1ccc(CN2CCCC(Cn3nc(C)nc3C)C2)cc1F` (stereo unspecified), the Percent Effect in test [1] is -2.67%; in test [2] it was -3.8%; in [3], 7.97%; in [4] it was -1.91%; in the test with Trypanosoma cruzi it was 5.64%; in test [5], -1.94%. Besides, the Percent Effect is 0% in test [6]; 5.94% in the test listed under Homo sapiens; -2.08% in test [7]; 2.53% in [8]; 4.68% in test [9].
Take `CCC1CN(C(=O)Nc2cnc3c(cnn3C(C)C)c2)CCO1` (stereo unspecified): the Percent Effect in test [1] is 0.162%; in test [2], 13.5%; in [3], -1.29%; in test [4] it was 10.7%; in the test on Trypanosoma cruzi, -5.48%; in test [5] it was 0.554%. In addition, the Percent Effect in test [6] is 17.6%; in the test filed under Homo sapiens, 22.8%; in test [7], 6.93%; in test [8], 18.3%; in [9], -2.08%.
On to `CCn1cnnc1C1CCN(C(=O)c2cc3c(s2)CCC3)CC1`, for which the Percent Effect in test [1] was -5.61%; in test [2] it was 20.2%; in test [3] it was -5.35%; in test [4], 8.78%; in the test with Trypanosoma cruzi it was 6.52%; in test [5], -7.22%. For the same molecule, the Percent Effect in test [6] was 20.2%; in the test filed under Homo sapiens, -5.6%; in test [7] it was 8.37%; in [8] it was 21.5%; in test [9], -4.66%.
In the case of `COc1ccccc1C(=O)N1CCCC1Cn1cc(C)cn1` (stereo unspecified), the Percent Effect in test [1] was -3.53%; in [2] it was 18.9%; in test [3], -13.2%; in test [4], -6.09%; with Trypanosoma cruzi it was -4.25%; in test [5], -2.81%. Moreover, the Percent Effect is 4.68% in [6]; -3.42% in the test filed under Homo sapiens; 11.3% in test [7]; 18.5% in test [8]; -4.38% in [9].
For the molecule `COc1ccccc1CNC(=O)Cn1ncc2c1c(C)nn2C`, the Percent Effect in [1] is -2.51%; in [2] it was 6.67%; in [3] it was 1.32%; in test [4], 6.52%; with Trypanosoma cruzi, -7.86%; in test [5] it was -15%. For the same molecule, the Percent Effect in [6] is 12.8%; in the test filed under Homo sapiens, -0.504%; in test [7], 5.29%; in test [8] it was 7.69%; in test [9], -9.43%.
